# In the supplement of paper PMC8975748:
# Counter-ions that a name gives are not always drawn. ± gives the standard deviation of the averaged measurements.
# Columns and labels:
# [1] = test system: Saccharomyces cerevisiae BY4741 SeMeCo community; test: mean cell size (pixel area) (pixels); higher = larger cells; details: 10 µM; 24 h; SM minimal medium
# Method in brief: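 Harmony analysis of automated confocal images of paraformaldehyde-fixed yeast gave the mean cell pixel area per well. The yeast was a Saccharomyces cerevisiae BY4741 community carrying four plasmids, each with a fluorescent marker and each complementing one auxotrophy, incubated for 24 h in SM medium containing drug at a final 10 µM in 384-well plates. Results are averaged over 3 replicates. Same SeMeCo high-content imaging drug screen: Selleck FDA-approved drugs at 10 µM, 24 h in SM medium, 384-well plates, 3 replicates.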
# [2] = test system: Saccharomyces cerevisiae BY4741 SeMeCo community; test: z-score of prototroph abundance vs DMSO median; higher = larger share of this subpopulation than in DMSO controls; details: 10 µM; 24 h; SM minimal medium; subpopulation (auxotrophy): Prototroph
# Method in brief: (§1)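 Scoring was based on each subpopulation's abundance, expressed as a z-score against the vehicle-well median. A Saccharomyces cerevisiae BY4741 community with four plasmids, each restoring one auxotrophy and encoding a distinct fluorescent protein, was pre-grown overnight to OD600 1.0, diluted to 0.3, and added at 70 µl to 384-well plates acoustically predosed with library drugs (10 µM final). It then grew 24 h in minimal SM medium before paraformaldehyde fixation and automated confocal microscopy, with single-auxotroph fluorescent strains setting thresholds and autofluorescence correction.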
# [3] = test system: Saccharomyces cerevisiae BY4741 SeMeCo community; test: z-score of subpopulation abundance vs DMSO median, subpopulation auxotrophic for M; higher = larger share of this subpopulation than in DMSO controls; details: 10 µM; 24 h; SM minimal medium; subpopulation (auxotrophy): M
# Method in brief: as §1
# [4] = test system: Saccharomyces cerevisiae BY4741 SeMeCo community; test: z-score of subpopulation abundance vs DMSO median, subpopulation auxotrophic for L; higher = larger share of this subpopulation than in DMSO controls; details: 10 µM; 24 h; SM minimal medium; subpopulation (auxotrophy): L
# Method in brief: as §1
# [5] = test system: Saccharomyces cerevisiae BY4741 SeMeCo community; test: z-score of subpopulation abundance vs DMSO median, subpopulation auxotrophic for U; higher = larger share of this subpopulation than in DMSO controls; details: 10 µM; 24 h; SM minimal medium; subpopulation (auxotrophy): U
# Method in brief: as §1
# [6] = test system: Saccharomyces cerevisiae BY4741 SeMeCo community; test: z-score of subpopulation abundance vs DMSO median, subpopulation auxotrophic for LU; higher = larger share of this subpopulation than in DMSO controls; details: 10 µM; 24 h; SM minimal medium; subpopulation (auxotrophy): LU
# Method in brief: as §1
# [7] = test system: Saccharomyces cerevisiae BY4741 SeMeCo community; test: z-score of subpopulation abundance vs DMSO median, subpopulation auxotrophic for LM; higher = larger share of this subpopulation than in DMSO controls; details: 10 µM; 24 h; SM minimal medium; subpopulation (auxotrophy): LM
# Method in brief: as §1
# [8] = test system: Saccharomyces cerevisiae BY4741 SeMeCo community; test: z-score of subpopulation abundance vs DMSO median, subpopulation auxotrophic for HM; higher = larger share of this subpopulation than in DMSO controls; details: 10 µM; 24 h; SM minimal medium; subpopulation (auxotrophy): HM
# Method in brief: as §1
# [9] = test system: Saccharomyces cerevisiae BY4741 SeMeCo community; test: z-score of subpopulation abundance vs DMSO median, subpopulation auxotrophic for HU; higher = larger share of this subpopulation than in DMSO controls; details: 10 µM; 24 h; SM minimal medium; subpopulation (auxotrophy): HU
# Method in brief: as §1
# [10] = test system: Saccharomyces cerevisiae BY4741 SeMeCo community; test: z-score of subpopulation abundance vs DMSO median, subpopulation auxotrophic for UM; higher = larger share of this subpopulation than in DMSO controls; details: 10 µM; 24 h; SM minimal medium; subpopulation (auxotrophy): UM
# Method in brief: as §1
# [11] = test system: Saccharomyces cerevisiae BY4741 SeMeCo community; test: z-score of subpopulation abundance vs DMSO median, subpopulation auxotrophic for HL; higher = larger share of this subpopulation than in DMSO controls; details: 10 µM; 24 h; SM minimal medium; subpopulation (auxotrophy): HL
# Method in brief: as §1
# [12] = test system: Saccharomyces cerevisiae BY4741 SeMeCo community; test: z-score of subpopulation abundance vs DMSO median, subpopulation auxotrophic for HLU; higher = larger share of this subpopulation than in DMSO controls; details: 10 µM; 24 h; SM minimal medium; subpopulation (auxotrophy): HLU
# Method in brief: as §1
# [13] = test system: Saccharomyces cerevisiae BY4741 SeMeCo community; test: z-score of subpopulation abundance vs DMSO median, subpopulation auxotrophic for HLM; higher = larger share of this subpopulation than in DMSO controls; details: 10 µM; 24 h; SM minimal medium; subpopulation (auxotrophy): HLM
# Method in brief: as §1
# [14] = test system: Saccharomyces cerevisiae BY4741 SeMeCo community; test: z-score of subpopulation abundance vs DMSO median, subpopulation auxotrophic for LUM; higher = larger share of this subpopulation than in DMSO controls; details: 10 µM; 24 h; SM minimal medium; subpopulation (auxotrophy): LUM
# Method in brief: as §1
# [15] = test system: Saccharomyces cerevisiae BY4741 SeMeCo community; test: z-score of subpopulation abundance vs DMSO median, subpopulation auxotrophic for H; higher = larger share of this subpopulation than in DMSO controls; details: 10 µM; 24 h; SM minimal medium; subpopulation (auxotrophy): H
# Method in brief: as §1
# [16] = test system: Saccharomyces cerevisiae BY4741 SeMeCo community; test: z-score of subpopulation abundance vs DMSO median, subpopulation auxotrophic for HLUM; higher = larger share of this subpopulation than in DMSO controls; details: 10 µM; 24 h; SM minimal medium; subpopulation (auxotrophy): HLUM
# Method in brief: as §1
Compound,mean cell size [1],z-score of prototroph abundance [2],z-score of subpopulation abundance [3],z-score of subpopulation abundance [4],z-score of subpopulation abundance [5],z-score of subpopulation abundance [6],z-score of subpopulation abundance [7],z-score of subpopulation abundance [8],z-score of subpopulation abundance [9],z-score of subpopulation abundance [10],z-score of subpopulation abundance [11],z-score of subpopulation abundance [12],z-score of subpopulation abundance [13],z-score of subpopulation abundance [14],z-score of subpopulation abundance [15],z-score of subpopulation abundance [16]
CN1CCN(c2cc3c(cc2F)c(=O)c(C(=O)O)cn3-c2ccc(F)cc2)CC1 [Difloxacin hydrochloride],12.1 ± 0.29,0.85,0.06,-0.28,-0.57,-0.13,-0.31,-0.76,-0.87,-0.52,-1.38,-0.55,-0.2,-0.26,,
CC[C@H]1OC(=O)[C@H](C)[C@@H](O[C@H]2C[C@@](C)(OC)[C@@H](O)[C@H](C)O2)[C@H](C)[C@@H](O[C@@H]2O[C@H](C)C[C@H](N(C)C)[C@H]2O)[C@](C)(O)C[C@@H](C)[C@@H]2N[C@@H](COCCOC)O[C@H]([C@H]2C)[C@]1(C)O [Dirithromycin],12.3 ± 0.27,0.11,0.26,0.38,0.26,0.32,0.49,-0.53,,-0.05,-0.09,-0.71,-0.77,0.3,-0.21,-0.46
CO/N=C(\C(=O)N[C@@H]1C(=O)N2C(C(=O)O)=C(CSc3nc(=O)c(O)nn3C)CS[C@H]12)c1csc(N)n1 [Ceftriaxone Sodium Trihydrate],12.23 ± 0.09,0.45,-1.17,2.07,0.09,0.56,-0.18,-1.19,0.14,-2.42,0.91,2.14,0.5,-0.43,-0.32,0.83
Cc1cc(CC(C)CC(C)(C)C)n(O)c(=O)c1 (stereo not given) [Piroctone Olamine],12 ± 0.34,-16.9,0.45,1.41,,2.47,6.65,24,,6.25,14.6,20.3,39.5,16,3.62,16.6
CC(C)(C)C(=O)OCOC(=O)[C@@H]1N2C(=O)[C@@H](/N=C/N3CCCCCC3)[C@H]2SC1(C)C [Pivmecillinam hydrochloride],12.3 ± 0.13,-0.55,-0.74,0.41,,0.57,-0.18,-0.25,-0.03,-0.01,0.29,-0.02,-0.52,-0.28,0.1,-0.19
CN(C)CCc1c[nH]c2ccc(CS(=O)(=O)N3CCCC3)cc12 [Almotriptan Malate],12.4 ± 0.14,0.66,-0.37,0.74,-0.42,0.07,-0.71,,0,-0.12,-0.69,-0.86,-0.23,-0.23,-0.37,-0.37
CN1CCN(CC(=O)N2c3ccccc3C(=O)Nc3cccnc32)CC1 [Pirenzepine dihydrochloride],11.97 ± 0.054,0.72,-0.96,-0.62,-0.46,-0.44,,-0.85,-0.67,-0.76,,-0.21,-0.87,-1.37,0.01,-0.89
C[N+]1(C)CCC(OC(=O)C(O)(c2ccccc2)C2CCCC2)C1 (stereo not given) [Glycopyrrolate],12.32 ± 0.11,-0.59,0.07,-0.73,1.42,0.76,-0.6,-0.21,0.57,1.58,-0.5,-0.14,0.17,0.56,-0.58,-0.01
C=CC[C@@H]1/C=C(\C)C[C@H](C)C[C@H](OC)[C@H]2O[C@@](O)(C(=O)C(=O)N3CCCC[C@H]3C(=O)O[C@H](/C(C)=C/[C@@H]3CC[C@@H](O)[C@H](OC)C3)[C@H](C)[C@@H](O)CC1=O)[C@H](C)C[C@@H]2OC [Tacrolimus (FK506)],12.02 ± 0.1,-1.63,2.07,0.71,-0.41,-1.01,0.93,1.61,1.08,1.02,1.89,1.27,1.8,1.93,1.87,2.77
CO/N=C(\C(=O)N[C@@H]1C(=O)N2C(C(=O)[O-])=C(C[N+]3(C)CCCC3)CS[C@H]12)c1csc(N)n1 [Cefepime Dihydrochloride Monohydrate],12.4 ± 0.19,-0.67,0.62,0.49,,0.05,0.72,1.14,-0.45,0.07,,0.65,0.34,1.06,0.4,0.19
CCCN1CCCC[C@H]1C(=O)Nc1c(C)cccc1C [Ropivacaine],12.24 ± 0.031,0.72,0.5,-0.8,,-1.21,0.11,-0.51,-0.86,,-0.66,-0.32,-0.22,-0.83,-0.64,-0.55
CCCCN(CCCC)CC(O)c1cc(Cl)cc2c1-c1ccc(Cl)cc1/C2=C/c1ccc(Cl)cc1 (stereo not given) [Lumefantrine],12.4 ± 0.14,-1,-0.39,-0.76,1.6,0.38,-0.24,0.53,0.43,,-0.58,-0.32,-0.39,0.62,0.2,-0.39
CO/N=C(\C(=O)N[C@@H]1C(=O)N2C(C(=O)O)=C(CSC(=O)c3ccco3)CS[C@H]12)c1csc(N)n1 [Ceftiofur HCl],12.54 ± 0.051,-0.76,-0.14,-0.69,1.47,1,-0.53,0.46,0.85,1.05,-0.8,0.02,0.11,,-0.05,0.19
CN1CCCN=C1/C=C/c1cccs1 [Pyrantel Pamoate],12.8 ± 0.19,0.2,1.45,-0.64,0.04,-0.11,-0.65,,,-1.25,-0.22,0.47,0.61,,1.26,
